In PubChem BioAssay (EPA / NIEHS) one finds outcome and AC50 data, which are given here for six molecules.

“And” between values parts separate entries of the source, which are not always exact repeats. Identical values can stand only once. Records with an inconclusive call do not appear. Some structures have more than one record in an assay (separate samples or runs), and their calls can disagree. The source made the active and inactive calls. The calls were made as follows, unless noted: active = hit-call score of the fitted dose curve at least 0.9, where 1 is the maximum; inactive = score below 0.9.

Read-out in experiment [1]: Interleukin-8 (IL8), CXCL8 (gene 3576)
As to the kind of experiment: BSK_3C_IL8: BioMAP Diversity Plus: 3C Assay for Interleukin-8 (IL8) Biomarker Activity (AID 2283020). The following applies: primary human endothelial cells (HUVEC); actives raise or lower the signal. The essentials: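 ELISA read-out of IL-8 from human umbilical vein endothelium, measured 24 h after chemical dosing. Activity is expressed relative to DMSO negative control, with both increases and decreases fitted.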

Read-out in experiment [2]: Monokine induced gamma interferon (MIG), CXCL9 (gene 4283)
Kind of experiment: BSK_3C_MIG: BioMAP Diversity Plus: 3C Assay for Monokine induced gamma interferon (MIG) Biomarker Activity (AID 2283021). Particulars: primary human endothelial cells (HUVEC); actives raise or lower the signal. The essentials:
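Read-out is ELISA detection of MIG on human umbilical vein endothelial cells, taken 24 h after dosing. Gain or loss of signal was scored relative to DMSO controls using bidirectional curve fitting.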

Experiment [3] concerns the target human Vitamin D Receptor (VDR), VDR (gene 7421) (UniProt P11473). As to the kind of experiment: ATG_VDR_TRANS: Attagene TRANS-FACTORIAL HepG2 Assay for human Vitamin D Receptor (VDR) (AID 2283022; active = hit-call score of the fitted dose curve at least 0.9, where 1 is the maximum). A digest of the protocol: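 HepG2 cells were transiently transfected with GAL4-UAS reporter units and a chimeric VDR-Gal4 construct, then dosed for 24 hours. Reporter mRNA was quantified by RT-PCR, fluorescent labeling, HpaI digestion and capillary electrophoresis; gain of signal analysed vs DMSO.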

Experiment [4] can be described thus: BSK_3C_SRB: Viability Assessment in the BioMAP Diversity Plus: 3C Assay (AID 2283023).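 Also: fitted both ways against DMSO so a hit may be signal rise or drop.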 Particulars: primary human endothelial cells (HUVEC). The essentials:
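Human umbilical vein endothelial cells in the 3C system, treated 24 h. Total protein measured by 0.1% sulforhodamine B staining after 10% TCA fixation, read at 560 nm; bidirectional fit versus DMSO.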

Read-out in experiment [5]: Matrix Metallopeptidase 1 (MMP1), MMP1 (gene 4312)
As to the kind of experiment: BSK_BE3C_MMP1: BioMAP Diversity Plus: BE3C Assay for Matrix Metallopeptidase 1 (MMP1) Biomarker Activity (AID 2283024). The following applies: primary human bronchial epithelial cells; actives raise or lower the signal. The essentials: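 Human bronchial epithelial cells (BE3C system) exposed to compound for 24 h; MMP1 then quantified by ELISA. Activity was fitted in both directions relative to DMSO.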

Experiment [6] can be described thus: BSK_3C_Vis: BioMAP Diversity Plus: 3C Assay for Morphology Visualization (AID 2283025).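 Also: fitted both ways so gain or loss versus DMSO counts.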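 As to AC50: light microscopy image of cell morphology used as background control.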 Particulars: primary human endothelial cells (HUVEC). A digest of the protocol:
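Chemicals were added to primary human umbilical vein endothelium, cells were incubated 24 h, and morphology was then visualized by light microscopy. Gain or loss of signal was fitted bidirectionally relative to DMSO.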

Read-out in experiment [7]: Pselectin, SELP (gene 6403)
Kind of experiment: BSK_4H_Pselectin: BioMAP Diversity Plus: 4H Assay for Pselectin Biomarker Activity (AID 2283026). Particulars: primary human endothelial cells (HUVEC); actives raise or lower the signal. A digest of the protocol:
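ELISA read-out of P-selectin on human umbilical vein endothelium after 24 h of dosing. Values derive from bidirectional fitting relative to DMSO. Parallel SRB protein staining flagged overt cytotoxicity.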

A short description of experiment [8]: BSK_4H_SRB: Viability Assessment in the BioMAP Diversity Plus: 4H Assay (AID 2283027).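 Also: cells exposed to compound for 24 h before staining.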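 As to AC50: curves fitted both ways versus DMSO so AC50 may be loss or gain.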 The following applies: primary human endothelial cells (HUVEC). The essentials:
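Human umbilical vein endothelial cells, 24 h after chemical dosing; total protein measured by 0.1% sulforhodamine B staining after 10% TCA fixation, read at 560 nm. Bidirectional fitting against DMSO.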

Experiment [9] can be described thus: BSK_BE3C_SRB: Viability Assessment in the BioMAP Diversity Plus: BE3C Assay (AID 2283028). Particulars: primary human bronchial epithelial cells. The essentials:
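Human bronchial epithelial primary cells in confluent culture, 24 h after chemical dosing; total protein by 0.1% SRB staining after 10% TCA fixation, read at 560 nm. Bidirectional fitting versus DMSO baseline.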

Read-out in experiment [10]: Urokinase-type plasminogen activator receptor (uPAR), PLAUR (gene 5329)
As to the kind of experiment: BSK_4H_uPAR: BioMAP Diversity Plus: 4H Assay for Urokinase-type plasminogen activator receptor (uPAR) Biomarker Activity (AID 2283030). The following applies: primary human endothelial cells (HUVEC); actives raise or lower the signal. The essentials:
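Human umbilical vein endothelial cells in the 4H system, 24 h after chemical dosing. Cell-surface uPAR measured by ELISA, fitted in both directions versus DMSO; cytotoxicity checked by SRB total protein in parallel cultures.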

Read-out in experiment [11]: Vascular endothelial growth factor receptor 2 (Homo sapiens) (UniProt P35968)
As to the kind of experiment: BSK_4H_VEGFRII: BioMAP Diversity Plus: 4H Assay for Vascular endothelial growth factor receptor 2 (VEGFR2) Biomarker Activity (AID 2283031).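 As to AC50: cell-surface VEGFR2 protein level quantified by ELISA.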 The following applies: primary human endothelial cells (HUVEC); actives raise or lower the signal. The essentials: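 Primary human umbilical vein endothelial cells (4H system), 24 h exposure; cell-surface VEGFR2 measured by ELISA. Bidirectional fitting versus DMSO; cytotoxicity checked in parallel by SRB total-protein staining.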

Read-out in experiment [12]: Human Leukocyte Antigen - DR isotype (HLADR), HLA-DRA (gene 3122)
Kind of experiment: BSK_BE3C_HLADR: BioMAP Diversity Plus: BE3C Assay for Human Leukocyte Antigen - DR isotype (HLADR) Biomarker Activity (AID 2283032). The following applies: primary human bronchial epithelial cells; actives raise or lower the signal. The essentials: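 ELISA read-out of HLA-DR on human lung bronchial epithelial primary cells, measured 24 h post-dosing. Both increases and decreases were scored relative to DMSO vehicle.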

Read-out in experiment [13]: Vascular cell adhesion molecule 1 (VCAM1), VCAM1 (gene 7412)
As to the kind of experiment: BSK_4H_VCAM1: BioMAP Diversity Plus: 4H Assay for Vascular cell adhesion molecule 1 (VCAM1) Biomarker Activity (AID 2283033).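 As to outcome: cell-surface VCAM-1 protein measured by ELISA.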 The following applies: primary human endothelial cells (HUVEC); actives raise or lower the signal. A digest of the protocol: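 ELISA read-out of VCAM-1 on human umbilical vein endothelium 24 hours after chemical dosing; gain or loss of signal was fitted relative to DMSO, with sulforhodamine B staining of parallel cultures flagging overt cytotoxicity.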

Read-out in experiment [14]: Interferon-gamma inducible Protein 10 (IP10), CXCL10 (gene 3627)
As to the kind of experiment: BSK_BE3C_IP10: BioMAP Diversity Plus: BE3C Assay for Interferon-gamma inducible Protein 10 (IP10) Biomarker Activity (AID 2283034). The following applies: primary human bronchial epithelial cells; actives raise or lower the signal. A digest of the protocol: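 Chemical is dosed onto human lung bronchial epithelial primary cells, cultures are incubated 24 h, and IP-10 is then quantified by ELISA. Gain or loss of signal is fitted in both directions relative to DMSO.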

Read-out in experiment [15]: Monokine induced gamma interferon (MIG), CXCL9 (gene 4283)
Kind of experiment: BSK_BE3C_MIG: BioMAP Diversity Plus: BE3C Assay for Monokine induced gamma interferon (MIG) Biomarker Activity (AID 2283035).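 Also: MIG protein measured by ELISA in BE3C cultures after 24 h of dosing.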 Particulars: primary human bronchial epithelial cells; actives raise or lower the signal. A digest of the protocol:
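Primary human bronchial epithelial cells treated for 24 h; MIG levels measured by ELISA, fitted bidirectionally versus DMSO. Parallel SRB total-protein staining assessed cytotoxicity.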

Read-out in experiment [16]: Transforming growth factor beta 1 (TGFb1), TGFB1 (gene 7040)
Kind of experiment: BSK_BE3C_TGFb1: BioMAP Diversity Plus: BE3C Assay for Transforming growth factor beta 1 (TGFb1) Biomarker Activity (AID 2283036;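 also: TGF-b1 protein level measured by ELISA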). Particulars: primary human bronchial epithelial cells; actives raise or lower the signal. A digest of the protocol: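 Primary human lung bronchial epithelial cells; compound exposure 24 h; TGF-b1 by ELISA; bidirectional fit, DMSO baseline. Parallel SRB total-protein staining for cytotoxicity.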

Read-out in experiment [17]: Plasminogen activator inhibitor-1 (PAI1), SERPINE1 (gene 5054)
As to the kind of experiment: BSK_BE3C_PAI1: BioMAP Diversity Plus: BE3C Assay for Plasminogen activator inhibitor-1 (PAI1) Biomarker Activity (AID 2283037). Particulars: primary human bronchial epithelial cells; actives raise or lower the signal. A digest of the protocol:
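Primary human lung bronchial epithelial cells; chemical dosing; 24 h; PAI-1 measured by ELISA; bidirectional fit referenced to DMSO as negative control.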

Read-out in experiment [18]: urokinase plasminogen activator (uPA), PLAU (gene 5328)
As to the kind of experiment: BSK_BE3C_uPA: BioMAP Diversity Plus: BE3C Assay for urokinase plasminogen activator (uPA) Biomarker Activity (AID 2283038).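 Also: uPA protein level quantified by ELISA in cell cultures; uPA read one day after compound addition.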 The following applies: primary human bronchial epithelial cells; actives raise or lower the signal. A digest of the protocol:
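Primary human bronchial epithelial cells, uPA measured by ELISA 24 h after dosing. Bidirectional change relative to DMSO; cytotoxicity checked in parallel cultures by sulforhodamine B total-protein staining.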

Read-out in experiment [19]: Thrombomodulin, THBD (gene 7056)
As to the kind of experiment: BSK_3C_Thrombomodulin: BioMAP Diversity Plus: 3C Assay for Thrombomodulin Biomarker Activity (AID 2283029). The following applies: primary human endothelial cells (HUVEC); actives raise or lower the signal. The essentials:
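Read-out is ELISA of thrombomodulin on human umbilical vein endothelium 24 h after chemical dosing. Gain or loss of signal is scored relative to DMSO. Overt cytotoxicity is checked in parallel cultures by sulforhodamine B staining.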

Read-out in experiment [20]: Urokinase-type plasminogen activator receptor (uPAR), PLAUR (gene 5329)
As to the kind of experiment: BSK_BE3C_uPAR: BioMAP Diversity Plus: BE3C Assay for Urokinase-type plasminogen activator receptor (uPAR) Biomarker Activity (AID 2283039).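 As to outcome: cells exposed to compound for one day before measurement.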 Particulars: primary human bronchial epithelial cells; actives raise or lower the signal. The essentials:
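Human bronchial epithelial primary cells; chemical exposure 24 h; uPAR by ELISA; bidirectional fit vs DMSO control.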

Chain of human Vitamin D Receptor (VDR), VDR (gene 7421) (P11473 whole entry, looked up, the tested form may be a part): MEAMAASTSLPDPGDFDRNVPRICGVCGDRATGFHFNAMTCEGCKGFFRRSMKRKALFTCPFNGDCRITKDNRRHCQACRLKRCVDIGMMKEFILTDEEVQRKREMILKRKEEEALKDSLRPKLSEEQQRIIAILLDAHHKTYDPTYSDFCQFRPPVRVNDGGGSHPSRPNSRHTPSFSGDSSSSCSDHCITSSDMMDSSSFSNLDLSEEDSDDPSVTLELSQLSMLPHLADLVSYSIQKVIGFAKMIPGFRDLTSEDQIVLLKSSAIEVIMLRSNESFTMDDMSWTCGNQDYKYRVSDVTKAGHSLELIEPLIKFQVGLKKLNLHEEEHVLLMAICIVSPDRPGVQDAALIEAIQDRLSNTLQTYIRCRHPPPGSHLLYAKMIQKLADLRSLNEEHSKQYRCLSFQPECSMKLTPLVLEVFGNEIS

For `CCCCCCC(C)OC(=O)CCCCC(=O)OC(C)CCCCCC` (stereo not given), the outcome in experiment [1], in [2], in [3], in experiment [4], in experiment [5] and in [6] was inactive. Moreover, the result in experiment [7], in experiment [8], in experiment [9], in [10], in experiment [11] and in experiment [12] was inactive. Moreover, the result in [13], in [14], in [15], in experiment [16], in experiment [17] and in [18] was inactive.

`CCCCOCCOCCOC(=O)CCCCC(=O)OCCOCCOCCCC`: the result in experiment [1], in [2], in [3], in [4], in experiment [5] and in experiment [6] was inactive. In addition, the result in experiment [7], in experiment [8], in experiment [9], in experiment [19], in [10] and in [11] was inactive. Also, the outcome in experiment [12], in experiment [13], in experiment [14], in experiment [15], in [16] and in [17] was inactive. The outcome in experiment [18] was inactive.

For `Nc1ccc([N+](=O)[O-])cc1O`, the outcome in experiment [1], in experiment [2], in experiment [3], in [4], in [5] and in [6] was inactive. For the same molecule, the outcome in experiment [7], in experiment [8], in experiment [9], in [19], in experiment [10] and in [11] was inactive. Moreover, the result in [12], in experiment [13], in experiment [14], in [15], in experiment [16] and in experiment [17] was inactive. For the same molecule, the AC50 (as a rule, the midpoint of the concentration-response curve, whichever way the signal moves) in experiment [20] is 20 µM (active).

Regarding `C#C[C@]1(O)CC[C@H]2[C@@H]3CCc4cc(OC)ccc4[C@H]3CC[C@@]21C`, the AC50 is 3.97 µM (active) in experiment [1], 37.5 µM (active) in experiment [6] and 6.9 µM (active) in experiment [12]. For the same molecule, the outcome in experiment [2], in experiment [3], in experiment [4], in experiment [5], in experiment [7] and in experiment [8] was inactive. The result in experiment [9], in [19], in [10], in experiment [11], in [13] and in experiment [15] was inactive. Besides, the outcome in experiment [16], in experiment [17], in [18] and in experiment [20] was inactive.

With `O[Si](c1ccccc1)(c1ccccc1)c1ccccc1`, the result in experiment [1], in experiment [2], in experiment [3], in experiment [5], in experiment [9] and in experiment [12] was inactive. Moreover, the outcome in experiment [14], in experiment [15] and in [16] was inactive. The AC50 in experiment [4] was 28.9 µM (active); in experiment [6] it was 37.4 µM (active); in [7] it was 26.8 µM (active); in [8] it was 13.8 µM (active); in experiment [10], 4.82 µM (active); in [11], 29.5 µM (active). In addition, the AC50 in experiment [13] was 14.8 µM (active); in [17], 8.71 µM (active).

Take `N=C(N)C(F)(F)C(F)(F)C(F)(F)C(F)(F)C(F)(F)C(F)(F)C(F)(F)F`: the outcome in [1], in experiment [2], in experiment [3], in experiment [4], in experiment [5] and in [7] was inactive. The result in experiment [8], in experiment [9], in [10], in [11], in experiment [12] and in experiment [15] was inactive. Moreover, the result in [17] was inactive. In addition, the AC50 in experiment [4] was 54.9 µM (active); in experiment [5], 19.4 µM (active); in experiment [8] it was 48.5 µM (active); in experiment [12], 43.1 µM (active); in experiment [13], 21.1 µM (active) and 44.1 µM (active).
